Test results as given in the supplement of paper PMC3334620.
Whole data set: some 33,000 sequences, median “E-score (-0.5 to 0.5)” near -0.043, cut for the highest 2% near 0.37. The full list was thinned out, with the highest values kept by preference.

Target: T1, Upc2 (UniProt Q12151)
T1 sequence: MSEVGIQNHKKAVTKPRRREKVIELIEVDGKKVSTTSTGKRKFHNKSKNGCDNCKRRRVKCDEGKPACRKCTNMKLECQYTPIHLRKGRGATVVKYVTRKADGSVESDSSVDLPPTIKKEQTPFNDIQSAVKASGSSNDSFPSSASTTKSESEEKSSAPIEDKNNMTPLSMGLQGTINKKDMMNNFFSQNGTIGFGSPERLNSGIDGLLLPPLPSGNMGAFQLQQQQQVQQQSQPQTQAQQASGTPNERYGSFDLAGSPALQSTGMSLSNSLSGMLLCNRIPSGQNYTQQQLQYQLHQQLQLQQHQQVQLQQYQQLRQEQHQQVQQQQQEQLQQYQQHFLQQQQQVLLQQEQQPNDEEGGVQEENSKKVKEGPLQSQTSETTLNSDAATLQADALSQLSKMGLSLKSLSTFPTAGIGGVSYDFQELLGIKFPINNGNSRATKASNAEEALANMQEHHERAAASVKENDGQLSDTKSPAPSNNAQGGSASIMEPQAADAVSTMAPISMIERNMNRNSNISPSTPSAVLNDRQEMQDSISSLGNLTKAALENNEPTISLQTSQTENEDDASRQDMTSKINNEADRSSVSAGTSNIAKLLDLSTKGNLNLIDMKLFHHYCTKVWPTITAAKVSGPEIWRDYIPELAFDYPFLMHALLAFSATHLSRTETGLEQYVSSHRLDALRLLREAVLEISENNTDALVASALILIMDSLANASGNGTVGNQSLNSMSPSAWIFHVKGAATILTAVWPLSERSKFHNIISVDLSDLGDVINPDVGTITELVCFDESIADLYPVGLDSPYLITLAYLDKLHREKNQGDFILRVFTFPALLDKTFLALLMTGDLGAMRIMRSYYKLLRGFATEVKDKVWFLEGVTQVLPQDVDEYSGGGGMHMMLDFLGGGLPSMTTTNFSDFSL
Assay: PBM E-score (8-mer binding enrichment) (E-score (-0.5 to 0.5)); higher = stronger / more preferred TF binding
Conditions: protein concentration: 200 nM; construct: GST-full length
Summary of the method: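 Full-length yeast transcription factors or their DNA-binding domains, GST-tagged and expressed with PURExpress, were applied at about 100-200 nM to universal all-10-mer Agilent arrays. These arrays had been made double-stranded by primer extension on fresh or once-stripped slides. Detection used fluorescent anti-GST, normalisation used masliner, and E-scores for ungapped eight-base words pooled with reverse complements came from the Universal PBM Analysis Suite.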

Row | Sequence | PBM E-score
1 | CCGGTGCA | -0.153
2 | CTCGTTGC | 0.356
3 | CCGTAACA | 0.22
4 | CGTTTGAG | 0.396
5 | GACTCGCA | -0.0142
6 | CATTCGCA | 0.0275
7 | GTCCGAGA | 0.205
8 | AAACGGCG | 0.401
9 | CAGGACTC | -0.0969
10 | ACGTACAG | 0.3
11 | AACTACCT | -0.152
12 | ATACGGCC | 0.416
13 | TGCGGCAA | -0.127
14 | ATTCGTTG | 0.215
15 | CTAAGAGA | -0.0721
16 | AACCTCGT | 0.372
17 | GACGATAC | 0.124
18 | CATCGTCG | 0.106
19 | AGCAAGCT | -0.253
20 | CCTACACA | -0.118
21 | GCGTAAAA | 0.302
22 | CAAACCCA | 0.0481
23 | CGCCTTGC | -0.288
24 | CCGGAACA | -0.189
25 | GCATACCA | 0.00545
26 | GCAAACAA | 0.00753
